Test results published in PubChem BioAssay (NCI).
“And” between values parts separate entries of the source, which are not always exact repeats. Identical values can stand only once. About 79,000 compounds went through this panel and 15% of them were active in at least one assay; those are over-represented in the sample as a whole. The source made the active and inactive calls. No stated cut-off is given here; in the data, active means growth inhibition above about 70%; inactive means the rest.

experiment: NCI Yeast Anticancer Drug Screen. Data for the rad50 strain (AID 155);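 further: 0% = growth of vehicle-only cultures of the same strain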; conditions: S. cerevisiae rad50 strain growth inhibition; at 50.0 µM; stronger effect = higher value
Outline: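 Compounds were tested on a yeast strain with an engineered DNA damage repair alteration; the reported value is growth inhibition normalised to vehicle treatment.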

| SMILES | growth inhibition |
| --- | --- |
| OCCN1CCNCC1 | 4.4% (inactive) and -9.55% (inactive) |
| Cn1c(=O)c2[nH]cnc2n(C)c1=O | 4.5% (inactive) and 10.1% (inactive) |
| CCSC(SCC)C(OC(C)=O)C(OC(C)=O)C(COC(C)=O)OC(C)=O (stereo not given) | -2.1% (inactive) and -16.1% (inactive) |
| C=CCC1=C(C)C(OC(=O)C=C(C)C)CC1=O (stereo not given) | 19.8% (inactive) and -4.3% (inactive) |
| CCOC(=O)C(=Cc1ccco1)C(=O)OCC | 38.5% (inactive) and 10.2% (inactive) |
| CCOC(=O)c1ccc(N=[N+]([O-])c2ccc(C(=O)OCC)cc2)cc1 | -10.8% (inactive) and -4.1% (inactive) |
| Nc1c(O)nc[nH]c1=O | 3.5% (inactive) and -8.25% (inactive) |
| CN(C)N=Nc1ccc(C(=O)O)cc1 | 27.6% (inactive) and 12.6% (inactive) |
| C1=NCCCN1 | 19.4% (inactive) and 21.4% (inactive) |
| COC1OC(COC(C)=O)C(OC(C)=O)C(OC(C)=O)C1NC(=O)N(CCCl)N=O (stereo not given) | -0.5% (inactive) and -15.6% (inactive) |
| OCCCc1ccncc1 | -6.05% (inactive) and -8.55% (inactive) |
| CC(C)c1ccc(C(=O)O)cc1 | 11.3% (inactive) and 24% (inactive) |
| C[N+](C)(C)CCO | -16.1% (inactive) and 2.25% (inactive) |
| CC(=O)OCC1OC(n2c(N)c(C#N)c(C)c(C#N)c2=S)C(OC(C)=O)C(OC(C)=O)C1OC(C)=O (stereo not given) | -25.4% (inactive) and -28% (inactive) |
| O=C(O)C1=C/C(=C(/c2ccccc2)c2cc(C(=O)O)c(O)c3ccccc23)c2ccccc2C1=O | 4.2% (inactive) and -7.7% (inactive) |
| O=C(O)c1cc([N+](=O)[O-])ccc1Nc1ccccc1 | 10.8% (inactive) and -9.95% (inactive) |
| O=C(NC(=O)c1ccccc1)NC(=O)c1ccccc1 | -2.6% (inactive) and -1.25% (inactive) |
| CC(O)c1nc2c([nH]1)c(=O)n(C)c(=O)n2C (stereo not given) | -4.3% (inactive) and -3.1% (inactive) |
| CN(C)CC1CC(=O)C(CN(C)C)CC1=O (stereo not given) | 7.35% (inactive) and -5.3% (inactive) |
| C[N+](C)(C)c1ncnc2c1ncn2C1CC(O)C(CO)O1 (stereo not given) | 21.2% (inactive) and -23.1% (inactive) |
| O=C(OC(=C(c1ccccc1)c1ccccc1)c1ccccc1)c1ccccc1 | 12.8% (inactive) and -6.95% (inactive) |
| COc1cc(C)c2c(ccc3ccccc32)n1 | 24.6% (inactive) and 23.9% (inactive) |

experiment: NCI Yeast Anticancer Drug Screen. Data for the mec2-1 strain (AID 157); conditions: S. cerevisiae mec2-1 strain, at 5.0 µM (retest, dose inferred, filed as 0.5), stronger effect = higher value
Outline: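 Mutant yeast (mec2-1) grown with compound; growth inhibition relative to vehicle control reported.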

| SMILES | growth inhibition |
| --- | --- |
| CCC[CH2][Sn]([CH2]CCC)([CH2]CCC)[O]C(=O)C(OC(C)=O)c1ccccc1 (stereo not given) | 99% (active) |
| CC(C)(C)S(=O)(=O)O.[Ag] | 100% (active) |
| COc1ccc2c(c1)C(OC)C1c3c(cc4c(c3-2)OCO4)CCN1C (stereo not given) | 14% (inactive) |
| Cc1nc([N+](=O)[O-])c(Sc2nncc(-c3ccccc3)n2)n1C | 4% (inactive) |
| CC1=CC(=O)C=CC1(C)C(Cl)(Cl)Cl (stereo not given) | -15% (inactive) |
| C=C1C(=O)C2=CC1CCC(=O)C1(C)CCC(OC(C)=O)C(C)(C)C1CC2O (stereo not given) | 10% (inactive) |
| CCOc1ccc(C(CN2CCOCC2)C(C)=O)cc1OC (stereo not given) | -27% (inactive) |
| COc1cc(/C=C2\SC(=S)N(/C=C/c3nc4ccccc4[nH]c3=O)C2=O)cc(OC)c1OC | -10% (inactive) |
| O=[N+]([O-])c1ccc(C2N(Cc3ccc(Cl)cc3)CCN2Cc2ccc(Cl)cc2)cc1 | 48% (inactive) |
| O=[N+]([O-])/C(=C/c1ccccc1)c1ccccc1 | 100% (active) |
| c1ccc(-c2cc3cc4ccccc4cn3c2)cc1 | 43% (inactive) |
| O=[N+]([O-])c1ccc2nc3ccccc3[n+]([O-])c2c1 | 19% (inactive) |
| O=C(CBr)C(Br)C(Br)c1ccccc1 (stereo not given) | 99% (active) |
| Nc1cccc2c1-c1ccccc1C2=O | 1% (inactive) |

same assay, conditions: S. cerevisiae mec2-1 strain, at 50.0 µM (retest, dose inferred, filed as 5.0), stronger effect = higher value

| SMILES | growth inhibition |
| --- | --- |
| CCC[CH2][Sn]([CH2]CCC)([CH2]CCC)[O]C(=O)C(OC(C)=O)c1ccccc1 (stereo not given) | 99% (active) |
| CC(C)(C)S(=O)(=O)O.[Ag] | 99% (active) |
| COc1ccc2c(c1)C(OC)C1c3c(cc4c(c3-2)OCO4)CCN1C (stereo not given) | 27% (inactive) |
| Cc1nc([N+](=O)[O-])c(Sc2nncc(-c3ccccc3)n2)n1C | 38% (inactive) |
| CC1=CC(=O)C=CC1(C)C(Cl)(Cl)Cl (stereo not given) | -12% (inactive) |
| C=C1C(=O)C2=CC1CCC(=O)C1(C)CCC(OC(C)=O)C(C)(C)C1CC2O (stereo not given) | 70% (active) |
| CCOc1ccc(C(CN2CCOCC2)C(C)=O)cc1OC (stereo not given) | 68% (inactive) |
| COc1cc(/C=C2\SC(=S)N(/C=C/c3nc4ccccc4[nH]c3=O)C2=O)cc(OC)c1OC | 45% (inactive) |
| O=[N+]([O-])c1ccc(C2N(Cc3ccc(Cl)cc3)CCN2Cc2ccc(Cl)cc2)cc1 | 97% (active) |
| O=[N+]([O-])/C(=C/c1ccccc1)c1ccccc1 | 99% (active) |
| c1ccc(-c2cc3cc4ccccc4cn3c2)cc1 | 94% (active) |
| O=[N+]([O-])c1ccc2nc3ccccc3[n+]([O-])c2c1 | 99% (active) |
| O=C(CBr)C(Br)C(Br)c1ccccc1 (stereo not given) | 100% (active) |
| Nc1cccc2c1-c1ccccc1C2=O | 18% (inactive) |
